The results in this text go back to PubChem BioAssay (Tox21).

Molecules are shown by their SMILES. Active and inactive are the calls of the source. Where a call stands in place of a potency, no number is given. Calls follow the shape of the dose curve; as a rule, active = well fitted curve in the direction sought with a large enough effect in the repeat runs; inconclusive = weak or mixed curves; inactive = flat fitted curve, though single readings scatter.

A short description of one experiment: qHTS assay to test for compound auto fluorescence at 535 nm (green) in HEK293 cells (AID 720680). Particulars: green autofluorescence 485/535 nm; series mostly up to 46 µM. Background: qHTS replaces the single test concentration by a dilution series.
Consider `Cn1nnnc1SCC1=C(C(=O)O)N2C(=O)[C@@H](NC(=O)[C@H](OC=O)c3ccccc3)[C@H]2SC1`, for which the Potency entry was “inactive”.

Consider `Cn1cc(NC(=O)c2cc(NC(=O)c3cc(NC=O)cn3C)cn2C)cc1C(=O)NCCC(=N)N`, for which the Potency entry was “inactive”.

Consider `O=P(O)(O)OC[C@H]1O[C@](O)(COP(=O)(O)O)[C@@H](O)[C@@H]1O`, for which the Potency entry was “inactive”.

On to `C#C[C@]1(O)CC[C@H]2[C@@H]3CCC4=CCCC[C@@H]4[C@H]3C(=C)C[C@@]21CC`, for which the Potency result was “inactive”.

For the compound `CN=C1C=CC(=C(c2ccc(N(C)C)cc2)c2ccc(N(C)C)cc2)C=C1`, the Potency entry was “inactive”.

Another experiment is described as follows: qHTS assay to test for compound auto fluorescence at 460 nm (blue) in HEK293 cell free culture (AID 720681). Conditions: cell-free medium, autofluorescence 405/460 nm (blue); series mostly up to 46 µM. The essentials: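 Blue fluorescence (Ex 405/Em 460 nm, triamterene-equivalent) was read immediately after pin transfer of compound or DMSO into medium (DMEM, 10% FBS) without cells.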
Take `CC(C)(C)CC(C)(C)c1cc(Cc2cc(C(C)(C)CC(C)(C)C)cc(-n3nc4ccccc4n3)c2O)c(O)c(-n2nc3ccccc3n2)c1`: the Potency entry is “inactive”.

As to `CCCC(=O)N1CCCN(c2nc(N)c3cc(OC)c(OC)cc3n2)CC1`, the Potency entry is “inactive”.

Take `COCC1=C(C(=O)OC(C)OC(=O)OC(C)C)N2C(=O)[C@@H](NC(=O)/C(=N\OC)c3csc(N)n3)[C@H]2SC1` (some centres undefined): the Potency entry was “inactive”.

Consider `CN1CCC(OC(=O)C(Oc2ccc(Cl)cc2)Oc2ccc(Cl)cc2)CC1`, for which the Potency result was “inactive”.

As for `CC(C)[C@@H](C)/C=C/[C@@H](C)[C@H]1CC[C@H]2/C(=C/C=C3\C[C@@H](O)CC[C@@H]3C)CCC[C@]12C`, the Potency result is “inactive”.

`O=C1c2ccccc2C(=O)C1c1ccc(Cl)cc1`: the Potency entry is “inactive”.

On to `O=C(CCCN1CCC(n2c(=S)[nH]c3ccccc32)CC1)c1ccc(F)cc1`, for which the Potency entry was “inactive”.

In the case of `CC1(C)[C@@H]2CC[C@@]1(C)[C@H](OC(=O)CSC#N)C2`, the Potency result was “inactive”.

In the case of `CN1CCC(CN2c3ccccc3Sc3ccccc32)C1` (centres undefined), the Potency entry was “inactive”.

With `CC(C)Cc1ccc([C@@H](C)C(=O)NS(C)(=O)=O)cc1`, the Potency entry is “inactive”.

As for `CC(C)N1CCN(c2ccc(OC[C@H]3CO[C@](Cn4cncn4)(c4ccc(Cl)cc4Cl)O3)cc2)CC1`, the Potency entry was “inactive”.

`Cc1ccc(C2(O)CCN(CCCC(=O)c3ccc(F)cc3)CC2)cc1`: the Potency entry was “inactive”.

In the case of `CCN(CC)CCOCCOC(=O)C(CC)(CC)c1ccccc1`, the Potency entry is “inactive”.

Turning to `CCC(=O)c1ccc2c(c1)N(CCCN1CCN(CCO)CC1)c1ccccc1S2`, the Potency result is “inactive”.

As for `O=S(O)CNc1ccc(S(=O)(=O)c2ccc(NCS(=O)O)cc2)cc1`, the Potency entry was “inactive”.

On to `CCCCCCCCCCCCCCCCOCCOCCOCCOCCOCCOCCOCCOCCOCCOCCOCCOCCOCCOCCOCCOCCOCCOCCOCCOCCO`, for which the Potency entry was “inactive”.

As for `S=C1SCN(Cc2ccccc2)CN1Cc1ccccc1`, the Potency entry was “inactive”.

For the compound `CC(C)CCCC(C)NC(C)C` (centres undefined), the Potency result was “inactive”.

Turning to `CC[C@H]1OC(=O)[C@H](C)[C@@H](O[C@H]2C[C@@](C)(OC)[C@@H](O)[C@H](C)O2)[C@H](C)[C@@H](O[C@@H]2O[C@H](C)C[C@H](N(C)C)[C@H]2O)[C@](C)(O)C[C@@H](C)[C@@H]2N[C@@H](COCCOC)O[C@@H]([C@H]2C)[C@]1(C)O`, the Potency entry is “inactive”.

As for `C[C@H](CCCC(C)(C)O)[C@H]1CC[C@H]2[C@@H]3CC=C4C[C@@H](O)CC[C@]4(C)[C@H]3CC[C@]12C`, the Potency entry is “inactive”.

As to `COc1ccc(/C=C/C(=O)OCCC(C)C)cc1`, the Potency result was “inactive”.

On to `O=C(NNCNNC(=O)c1ccncc1)c1ccncc1`, for which the Potency result is “inactive”.

For the compound `Cc1ccccc1`, the Potency entry is “inactive”.

For the compound `C=C1C(=C/C=C2\CCC[C@]3(C)[C@@H]([C@H](C)/C=C/[C@H](C)C(C)C)CC[C@@H]23)C[C@@H](O)C[C@@H]1O`, the Potency result is “inactive”.

Regarding `CC[C@H](C)[C@H]1O[C@]2(CC[C@@H]1C)C[C@@H]1C[C@@H](C/C=C(\C)[C@@H](O[C@H]3C[C@H](OC)[C@@H](O[C@H]4C[C@H](OC)[C@@H](O)[C@H](C)O4)[C@H](C)O3)[C@@H](C)/C=C/C=C3\CO[C@@H]4[C@H](O)C(C)=C[C@@H](C(=O)O1)[C@]34O)O2`, the Potency result was “inactive”.

Take `O=C(O)[C@@H](O)[C@H](O)[C@H](O)[C@@H](O)C(=O)O` (tested in a mixture with another compound): the Potency result is “inactive”.

As for `CCCCC[C@H](O)/C=C/[C@H]1[C@H](O)CC(=O)[C@@H]1CCCCCCC(=O)O`, the Potency result is “inactive”.

Regarding `O=P(O)(O)OC[C@H](O)CO`, the Potency entry is “inactive”.

Consider `Cn1c(O)c(N=NC(N)=S)c2ccccc21`, for which the Potency result was “inactive”.

Consider `CCCC(=O)O[C@]1(C(=O)COC(=O)CC)[C@@H](C)C[C@H]2[C@@H]3CCC4=CC(=O)C=C[C@]4(C)[C@@]3(F)[C@@H](O)C[C@@]21C`, for which the Potency result is “inactive”.

With `CO[C@H]1C[C@H](O[C@H]2[C@H](C)[C@@H](O[C@@H]3O[C@H](C)C[C@H](N(C)C)[C@H]3OC(C)=O)[C@@H](C)C[C@]3(CO3)C(=O)[C@H](C)[C@@H](OC(C)=O)[C@@H](C)[C@@H](C)OC(=O)[C@@H]2C)O[C@@H](C)[C@@H]1OC(C)=O`, the Potency result is “inactive”.

For `CCN(CC)c1ccc(C(=C2C=CC(=[N+](CC)CC)C=C2)c2ccccc2)cc1`, the Potency result is “inactive”.

Consider `CC(=O)O[C@H]1C[C@@H]2CC[C@@H]3[C@H](CC[C@@]4(C)[C@H]3C[C@H](N3CC[N+](C)(C)CC3)[C@@H]4OC(C)=O)[C@@]2(C)C[C@@H]1N1CC[N+](C)(C)CC1`, for which the Potency entry was “inactive”.

For the compound `COc1cc(-c2ccc(-[n+]3nc(-c4ccccc4)nn3-c3ccc([N+](=O)[O-])cc3)c(OC)c2)ccc1-[n+]1nc(-c2ccccc2)nn1-c1ccc([N+](=O)[O-])cc1`, the Potency result is “inactive”.

As for `Cn1nnnc1SCC1=C(C(=O)O)N2C(=O)[C@@H](NC(=O)[C@H](OC=O)c3ccccc3)[C@H]2SC1`, the Potency result was “inactive”.

`Cn1cc(NC(=O)c2cc(NC(=O)c3cc(NC=O)cn3C)cn2C)cc1C(=O)NCCC(=N)N`: the Potency result is “inactive”.

`O=P(O)(O)OC[C@H]1O[C@](O)(COP(=O)(O)O)[C@@H](O)[C@@H]1O`: the Potency result is “inactive”.

As for `C#C[C@]1(O)CC[C@H]2[C@@H]3CCC4=CCCC[C@@H]4[C@H]3C(=C)C[C@@]21CC`, the Potency entry is “inactive”.

Regarding `CN=C1C=CC(=C(c2ccc(N(C)C)cc2)c2ccc(N(C)C)cc2)C=C1`, the Potency entry is “inactive”.
